Structures are written as SMILES. The panel holds about 83,000 compounds, 20% with a hit somewhere; the sample as a whole holds those more often.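 Plates (96-well) were seeded with cells, treated with compound at one concentration, and incubated for 48 hours before percent growth was determined.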 Unmarked numbers belong to inactive results. Activity calls are given as the source filed them. Rule for the calls: active = growth percent below 10; inactive = the rest.

The assay has as its system LOX IMVI melanoma. The experiment in a line: NCI-60 one-dose screen, 48 h (100 = growth as untreated, 0 = no growth, -100 = all killed). The conditions noted are these: 10 µM unless noted.
Take `Cn1cc(-c2csc(-c3ccc(Cl)cc3)n2)c2cccnc21`: the growth is 1.66% [100 µM] (active). As for `COc1cc(-c2nc(SCCC(C)C)nc(Nc3ccccc3Cl)c2C#N)cc(OC)c1OC`, the figure is 101%. The value for `CCn1c(=S)[nH]c2c(=O)n(C)c(=O)n(C)c21` was 98.8%. `c1ccc(CNc2c3ccccc3nc3ccccc23)cc1`: the growth was 19.8%. For `COCCn1c(-c2csc(-c3cn(C)c4ccc(OC)cc34)n2)cc2cccnc21`, the growth was -22.6% (active). As for `CCOC(=O)CSc1ncnc2c1c(-c1ccccc1)c(-c1ccccc1)n2-c1ccc(C)cc1`, the figure is 78.4%; as for `COc1cc2oc(-c3cccc(NC(=O)c4cccc(Br)c4)c3)cc(=O)c2c(OC)c1OC`, 39.6%. As for `Cc1ccc(Cl)cc1Nc1nc(C(F)(F)F)ccc1C(=O)N/N=C/c1cccnc1`, the figure is 18.6%; as for `Cn1c(=O)c2c(nc(NC3=NS(=O)(=O)c4ccccc43)n2CC(=O)N2CCc3ccccc32)n(C)c1=O`, 91.2%; as for `Cc1cccc(Cl)c1NC(=O)c1ccc2nc(NC(=O)NCCN(C)C)sc2c1`, 91.5%. As for `CCOC(=O)c1c(C)nc2c(c1N)CC(=O)N2Cc1cc(F)cc(Cl)c1`, the growth was 96.5%. The value for `COC(C(=O)[C@@H](O)[C@@H](C)O)[C@@H]1Cc2cc3cc(O[C@H]4C[C@@H](O[C@H]5C[C@@H](O)[C@H](O)C(C)O5)[C@H](O)C(C)O4)cc(O)c3c(O)c2C(=O)[C@H]1O[C@H]1C[C@@H](O[C@H]2C[C@@H](O[C@H]3C[C@@H](OC)[C@H](O)C(C)O3)[C@@H](O)C(C)O2)[C@H](O)C(C)O1` (stereo partly drawn) was 17.8%; that for `CN([O-])c1nc(N(C)[O-])nc(N2CCOCC2)n1.CN([O-])c1nc(N(C)[OH2+])nc(N2CCOCC2)n1.[Fe+3]` was 38.9% [100 µM]. The value for `CCOP(=O)(OCC)c1nc(-c2ccccc2)oc1NCc1cccnc1` was 103%; that for `CCn1c(SCC(=O)c2ccc(Br)cc2)nnc1-c1ccncc1` was 101%.

Consider `CCCCNc1ccc(C#N)c(OCCN(CC)CC)c1`, for which the growth was 102%. The value for `N#Cc1c(-c2ccc(Cl)cc2)nc(NN=Cc2cccc(O)c2)nc1N1CCOCC1` was 61.7%; that for `CS(=O)(=O)Nc1cc(-c2ccc3ncnc(Nc4c(Cl)ccc5c4OCO5)c3c2)cnc1Cl` was -51.2% (active); that for `Fc1cccc(CNc2c3ccccc3nc3ccccc23)c1F` was 39.2%. The value for `COC(=O)CNC(=O)[C@H](Cc1ccccc1)NCc1ccncc1` was 103%. As for `O=C(NCCCN1CCOCC1)c1cccc(N2C(=O)/C(=C/c3ccc(F)cc3)SC2=S)c1`, the figure is 87.3%.

For `O=[N+]([O-])/C(=C/C=C/c1ccccc1)c1ccccc1`, the growth is -0.767% (active). Consider `Cn1cc(-c2csc(-c3c[nH]c4ccc(Br)cc34)n2)c2cnccc21`, for which the growth was -92.7% (active). The value for `C=C(C)[C@@H]1CC[C@]2(C(=O)N3CCN(C)CC3)CC[C@]3(C)[C@H](CC[C@@H]4[C@@]5(C)CC(=C/c6ccncc6)/C(=N/O)C(C)(C)[C@@H]5CC[C@]43C)[C@@H]12` was 86%; that for `COc1cc(N2C(=O)[C@H](O)C2c2ccc(SC)cc2)cc(OC)c1OC` (stereo partly drawn) was 25.5%. As for `CCCCC(=O)c1ccco1`, the figure is 99.6%; as for `C=C(C)[C@@H]1CC[C@]2(C)[C@H](CC=C3[C@@H]4[C@H](C)[C@@H](C)CC[C@]4(CO)CC[C@]32C)[C@@]1(C)CCCN`, -99% (active); as for `COc1ccc2[nH]cc(-c3nc(-c4c[nH]c5ccncc45)cs3)c2c1`, -87.4% (active). The value for `Oc1ccc(CN2CCC(N3CCCCC3)CC2)c2cccnc12` was 17.8%; that for `CC(C)(C)c1cc(-c2nc3ccc(N4CCN(S(C)(=O)=O)CC4)cc3[nH]2)cc(C(C)(C)C)c1O` was 91.8%. Turning to `COc1ccc2c(c1)c(-c1noc(C(=O)c3cn(C)c4ccc(Br)cc34)n1)cn2C`, the growth was 96.8%.

Take `C[C@H](NC(=O)[C@@H](C)N)[C@H](Oc1ccc2c(cnn2-c2ccc(F)cc2)c1)c1ccc2c(c1)OCCO2`: the growth is -67.3% (active). As for `C=C(C)[C@@H]1CC[C@]2(C(=O)O)CC[C@]3(C)[C@H](CC[C@@H]4[C@@]5(C)C[C@@H](Cc6cn(CCO[C@@H]7O[C@H](COC(C)=O)[C@H](OC(C)=O)[C@H](OC(C)=O)[C@H]7OC(C)=O)nn6)[C@H](O)C(C)(C)[C@@H]5CC[C@]43C)[C@@H]12`, the figure is 45.2%.

These data come from PubChem BioAssay (NCI).
